The whole screen tested about 5,500 compounds, of which about 2,000 (36%) were called active. Inconclusive results (about 18%) are left out. Rule as the data show it: active = normalized growth mostly below about 0.91 (no sharp cut-off); inconclusive = no clear call, values can overlap the other calls; inactive = mostly above about 0.92. The list shows a part of the results.
Experiment: chemical genetic growth profiling, strain panel (AID 1159580);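 also: tested at 20 µM; growth read once vehicle control cultures reached saturation at 30 °C; 1 = growth at the plate median or of vehicle wells; lower values mean less growth of the strain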
Settings: growth OD

Measured: normalized growth

O=S(=O)(O)CCS
inactive: S. cerevisiae deletion strains, locus YKL009W, strain mrt4, stronger effect = lower value 1.02 | S. cerevisiae deletion strains, locus YKL068W, stronger effect = lower value 0.993 | S. cerevisiae deletion strains, locus YKL085W, strain MDH1 (second series), stronger effect = lower value 0.99 | S. cerevisiae deletion strains, locus YKL085W, strain MDH1, stronger effect = lower value 0.99 | S. cerevisiae deletion strains, locus YKL160W, strain elf1, stronger effect = lower value 0.941 | S. cerevisiae deletion strains, locus YKL190W, strain CNB1, stronger effect = lower value 1.01 | S. cerevisiae deletion strains, locus YKR001C, strain vps1, stronger effect = lower value 1.02 | S. cerevisiae deletion strains, locus YKR026C, strain gcn3, stronger effect = lower value 0.996 | S. cerevisiae deletion strains, locus YKR091W, strain srl3, stronger effect = lower value 0.98 | S. cerevisiae deletion strains, locus YLL001W, strain dnm1, stronger effect = lower value 1 | S. cerevisiae deletion strains, locus YLL026W, stronger effect = lower value 1.01 | S. cerevisiae deletion strains, locus YLL041C, strain sdh2, stronger effect = lower value 1 | S. cerevisiae deletion strains, locus YLR027C, strain aat2, stronger effect = lower value 0.997 | S. cerevisiae deletion strains, locus YLR039C, strain RIC1, stronger effect = lower value 1.03 | S. cerevisiae deletion strains, locus YLR058C, strain SHM2, stronger effect = lower value 1.02 | S. cerevisiae deletion strains, locus YLR102C, strain apc9, stronger effect = lower value 0.992 | S. cerevisiae deletion strains, locus YLR113W, strain HOG1, stronger effect = lower value 0.956 | S. cerevisiae deletion strains, locus YLR221C, strain rsa3, stronger effect = lower value 1.03 | S. cerevisiae deletion strains, locus YLR258W, strain gsy2, stronger effect = lower value 1 | S. cerevisiae deletion strains, locus YLR262C, strain YPT6 (second series), stronger effect = lower value 1.01 | S. cerevisiae deletion strains, locus YLR262C, strain YPT6, stronger effect = lower value 1.05 | S. cerevisiae deletion strains, locus YLR268W, strain sec22, stronger effect = lower value 0.993 | S. cerevisiae deletion strains, locus YLR320W, strain mms22, stronger effect = lower value 0.979 | S. cerevisiae deletion strains, locus YLR330W, strain CHS5, stronger effect = lower value 1.02 | S. cerevisiae deletion strains, locus YLR342W, strain FKS1 (second series), stronger effect = lower value 0.989 | S. cerevisiae deletion strains, locus YLR342W, strain FKS1, stronger effect = lower value 0.965 | S. cerevisiae deletion strains, locus YLR357W, strain rsc2, stronger effect = lower value 0.912 | S. cerevisiae deletion strains, locus YLR370C, strain arc18, stronger effect = lower value 0.98 | S. cerevisiae deletion strains, locus YLR371W, strain rom2, stronger effect = lower value 0.996 | S. cerevisiae deletion strains, locus YLR384C, strain iki3, stronger effect = lower value 0.97 | S. cerevisiae deletion strains, locus YLR418C, strain cdc73, stronger effect = lower value 0.976 | S. cerevisiae deletion strains, locus YML016C, strain PPZ1, stronger effect = lower value 1.01 | S. cerevisiae deletion strains, locus YML032C, strain rad52, stronger effect = lower value 0.992 | S. cerevisiae deletion strains, locus YML120C, strain ndi1, stronger effect = lower value 0.993 | S. cerevisiae deletion strains, locus YML124C, strain tub3, stronger effect = lower value 0.994 | S. cerevisiae deletion strains, locus YMR058W, strain fet3, stronger effect = lower value 1.01 | S. cerevisiae deletion strains, locus YMR078C, strain ctf18, stronger effect = lower value 0.991 | S. cerevisiae deletion strains, locus YMR125W, strain sto1, stronger effect = lower value 0.961 | S. cerevisiae deletion strains, locus YMR129W, stronger effect = lower value 0.988 | S. cerevisiae deletion strains, locus YMR205C, strain PFK2, stronger effect = lower value 1.01 | S. cerevisiae deletion strains, locus YMR223W, strain ubp8, stronger effect = lower value 0.987 | S. cerevisiae deletion strains, locus YMR231W, strain pep5, stronger effect = lower value 0.978 | S. cerevisiae deletion strains, locus YMR307W, strain GAS1, stronger effect = lower value 1 | S. cerevisiae deletion strains, locus YNL067W, strain RPL9B, stronger effect = lower value 1.03 | S. cerevisiae deletion strains, locus YNL071W, strain lat1, stronger effect = lower value 0.996 | S. cerevisiae deletion strains, locus YNL153C, strain GIM3, stronger effect = lower value 1.04 | S. cerevisiae deletion strains, locus YNL183C, strain NPR1, stronger effect = lower value 0.933 | S. cerevisiae deletion strains, locus YNL209W, strain ssb2, stronger effect = lower value 0.981 | S. cerevisiae deletion strains, locus YNL233W, strain BNI4, stronger effect = lower value 1.02 | S. cerevisiae deletion strains, locus YNL248C, strain rpa49, stronger effect = lower value 0.947 | S. cerevisiae deletion strains, locus YNL250W, strain rad50, stronger effect = lower value 0.987 | S. cerevisiae deletion strains, locus YNL271C, strain bni1, stronger effect = lower value 0.981 | S. cerevisiae deletion strains, locus YNL298W, strain CLA4, stronger effect = lower value 0.982 | S. cerevisiae deletion strains, locus YNL307C, strain MCK1, stronger effect = lower value 0.984 | S. cerevisiae deletion strains, locus YNL322C, strain KRE1 (second series), stronger effect = lower value 0.967 | S. cerevisiae deletion strains, locus YNL322C, strain KRE1, stronger effect = lower value 1.01 | S. cerevisiae deletion strains, locus YNR049C, strain mso1, stronger effect = lower value 0.964 | S. cerevisiae deletion strains, locus YNR052C, strain pop2, stronger effect = lower value 0.995 | S. cerevisiae deletion strains, locus YOL006C, strain TOP1, stronger effect = lower value 1.07 | S. cerevisiae deletion strains, locus YOL012C, strain htz1 1.22 | S. cerevisiae deletion strains, locus YOL147C, strain pex11, stronger effect = lower value 0.989 | S. cerevisiae deletion strains, locus YOR001W, strain rrp6, stronger effect = lower value 0.996 | S. cerevisiae deletion strains, locus YOR061W, strain CKA2, stronger effect = lower value 1.02 | S. cerevisiae deletion strains, locus YOR069W, strain VPS5, stronger effect = lower value 1.01 | S. cerevisiae deletion strains, locus YOR070C, strain gyp1, stronger effect = lower value 0.988 | S. cerevisiae deletion strains, locus YOR080W, strain dia2, stronger effect = lower value 0.964 | S. cerevisiae deletion strains, locus YOR106W, strain vam3, stronger effect = lower value 0.982 | S. cerevisiae deletion strains, locus YOR136W, strain idh2, stronger effect = lower value 0.994 | S. cerevisiae deletion strains, locus YOR144C, strain elg1, stronger effect = lower value 0.993 | S. cerevisiae deletion strains, locus YOR184W, strain ser1, stronger effect = lower value 0.983 | S. cerevisiae deletion strains, locus YOR231W, strain MKK1, stronger effect = lower value 0.974 | S. cerevisiae deletion strains, locus YOR265W, strain rbl2, stronger effect = lower value 0.999 | S. cerevisiae deletion strains, locus YOR270C, strain vph1, stronger effect = lower value 0.939 | S. cerevisiae deletion strains, locus YOR290C, strain snf2, stronger effect = lower value 0.974 | S. cerevisiae deletion strains, locus YOR316C, strain cot1, stronger effect = lower value 0.988 | S. cerevisiae deletion strains, locus YPL051W, strain arl3, stronger effect = lower value 0.991 | S. cerevisiae deletion strains, locus YPL055C, strain LGE1, stronger effect = lower value 1.07 | S. cerevisiae deletion strains, locus YPL078C, strain atp4, stronger effect = lower value 0.969 | S. cerevisiae deletion strains, locus YPL106C, strain sse1, stronger effect = lower value 0.96 | S. cerevisiae deletion strains, locus YPL240C, strain hsp82, stronger effect = lower value 0.994 | S. cerevisiae deletion strains, locus YPL241C, strain CIN2, stronger effect = lower value 1.01 | S. cerevisiae deletion strains, locus YPL256C, strain CLN2, stronger effect = lower value 0.997 | S. cerevisiae deletion strains, locus YPR119W, strain clb2, stronger effect = lower value 0.99 | S. cerevisiae deletion strains, locus YPR141C, strain kar3, stronger effect = lower value 0.987 | S. cerevisiae deletion strains, locus YPR163C, strain tif3, stronger effect = lower value 0.99 | S. cerevisiae deletion strains, locus YPR167C, strain met16, stronger effect = lower value 0.98 | S. cerevisiae deletion strains, strain wtn01, stronger effect = lower value 0.981 | S. cerevisiae strains, strain wild type, stronger effect = lower value 1.01
active: S. cerevisiae deletion strains, locus YOR083W, strain WHI5, stronger effect = lower value 0.888

Reference: PubChem BioAssay AID1159580 (chemical genetic matrix, 2015)
